Screening results from PubChem.
Sampled rows, rich in hits. Any-hit rate of the full collection: about 3.7%.
VDR inhibitor: blocks the human vitamin D receptor; P11473; VDR-SRC2-3 peptide fluorescence polarization, 2 h; Potency, µM, without a hit: max response, negative = inhibition, hits mostly inhibitors; hit rate 0.93% among 400,000; note: potency is the fitted concentration of half-maximal effect; % is set by controls: 0 for no effect and ±100 for the full control effect
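FP read-out; VDR + SRC2-3 coactivator peptide; 23 nl compound by pintool; 2 h RT incubation; reagents held at 4 deg C, protected from light.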
FEN1 inh: blocks human flap endonuclease 1; P39748; Recombinant FEN1 flap cleavage, fluorescence, 15 min; Potency, µM (highest dose often 114 µM), for inactives: at the top dose activity change, negative = inhibition, actives largely listed as inhibitors; hit rate 0.35% among 390,000; AID 588795; note: potency is the fitted concentration of half-maximal effect; % is set by controls: 0 for no effect and ±100 for the full control effect; nearly all actives have a fitted effect of over 65% in size
Target sequence (P39748 whole entry, looked up): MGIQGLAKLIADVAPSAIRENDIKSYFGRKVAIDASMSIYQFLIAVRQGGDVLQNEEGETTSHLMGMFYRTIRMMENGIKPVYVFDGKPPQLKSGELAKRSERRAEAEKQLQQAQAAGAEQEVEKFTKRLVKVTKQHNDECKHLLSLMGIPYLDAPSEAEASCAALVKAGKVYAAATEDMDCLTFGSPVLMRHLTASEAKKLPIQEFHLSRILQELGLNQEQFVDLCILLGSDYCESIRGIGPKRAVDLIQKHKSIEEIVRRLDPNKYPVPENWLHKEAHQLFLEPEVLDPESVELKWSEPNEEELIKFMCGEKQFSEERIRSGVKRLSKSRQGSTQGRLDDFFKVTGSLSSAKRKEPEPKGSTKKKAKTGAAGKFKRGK
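FEN1 at 10 nM, compound pretreatment for 15 min (room temperature), 50 nM final substrate to initiate; endpoint reads at 0 and 15 min; DMSO-only plates used as vehicle background.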
TCR act: T cell receptor activation; Potency, µM (doses to about 9.22 µM), without a hit: at the highest dose activation of IL-2 secretion, actives largely listed as activators; primary human leukocytes, anti-CD3, IL-2 HTRF, 48 h; AID 504894; 330,000 tested, under 10 active; note: % of control where 0% means no effect
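Compounds are tested in HTS on primary human leukocytes co-incubated with a-CD3 beads for 48 hr. IL-2 output is measured by time-resolved FRET.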
PLK1 PBD inh: blocks phosphopeptide binding to human PLK1 polo-box domain. P53350. Plk1 PBD binding of FITC phosphopeptide, fluorescence polarization. Potency, µM, for inactives: max response, negative = inhibition, actives largely listed as inhibitors. hit rate 2.8% among 360,000. AID 720504; note: potency is the fitted concentration of half-maximal effect; series mostly up to about 57 µM; % is set by controls: 0 for no effect and ±100 for the full control effect; nearly all actives have a fitted effect of over 65% in size
PI5P4Ka inh: inhibitors of human PI5P4K alpha; P48426; PI5P4Kalpha enzyme, ADP-Glo luminescence, 60 min; active compounds read low; max response, %; hit rate 1.2% among 330,000; AID 652105; active = max response of -50% or lower; inconclusive = between -30% and -50%; inactive = -30% or higher; note: value at the top dose of about 77 µM; % is set by controls: 0 for no effect and ±100 for the full control effect
Target sequence (P48426 whole entry, looked up): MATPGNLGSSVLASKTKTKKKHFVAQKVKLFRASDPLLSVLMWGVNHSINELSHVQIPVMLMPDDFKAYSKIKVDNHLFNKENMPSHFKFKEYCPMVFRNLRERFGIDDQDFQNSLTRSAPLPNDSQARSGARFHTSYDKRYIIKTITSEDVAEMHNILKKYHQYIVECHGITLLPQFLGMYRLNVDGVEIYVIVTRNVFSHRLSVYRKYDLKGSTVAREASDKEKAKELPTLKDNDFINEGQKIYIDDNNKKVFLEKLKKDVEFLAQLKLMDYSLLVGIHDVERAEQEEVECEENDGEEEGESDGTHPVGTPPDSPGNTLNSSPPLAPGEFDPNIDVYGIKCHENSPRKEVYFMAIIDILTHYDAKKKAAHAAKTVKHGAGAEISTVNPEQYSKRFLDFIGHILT
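ADP-Glo luminescence end-point after a 60 min room-temperature kinase reaction. PI5P4Kalpha and substrate in HEPES pH 7.4 buffer with EGTA, 0.1% CHAPS and 5% DMSO; ATP at 5 microM final.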
WRN helicase inh: inhibitors of human WRN helicase | Q14191 | WRN helicase unwinding, fluorescent forked duplex, kinetic | Potency, µM (titrated, usually from 114 µM), for the others: at the highest dose activity change, negative = inhibition, usual class: inhibitors | hit rate 0.46% among 360,000 | AID 651768; note: potency is the fitted concentration of half-maximal effect; % is set by controls: 0 for no effect and ±100 for the full control effect; nearly all actives have a fitted effect of over 55% in size
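Kinetic red-fluorescence monitoring (525/598 nm) tracks WRN helicase activity after 100 nM fluorophore-quencher forked duplex and 2 mM ATP are added to 20 nM enzyme pretreated 15 min at room temperature with compound.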
* marks the source's active call; other numbers are inactive results; ? = inconclusive; nt = no result shown; [ ] = another dose, or the depositor's remark. Unless noted, calls come from the whole dose curve; as a rule, active = well fitted curve in the direction sought with a large enough effect; inconclusive = small, poorly fitted or top-dose-only effect, or another doubt; inactive = no such curve, though single readings can be large; an effect the other way counts as inactive or inconclusive.

SMILES	VDR inhibitor	FEN1 inh	TCR act	PLK1 PBD inh	PI5P4Ka inh	WRN helicase inh
Oc1ccc(Cn2ccnc2)c2cccnc12	-13.1%	-23.3%	3.5%	3.9%	0.4	5.1%
CC1Cc2cc(/C=C3/SC(=S)NC3=O)ccc2O1 (configuration not stated)	87.3%	-13.1%	2.7%	?	-94.5*	-15.3%
COc1cc2c(NC3CCN(C)CC3)nc(N3CCCN(C)CC3)nc2cc1OCCCN1CCOCC1	nt	22.4µM*	nt	nt	nt	nt
Cc1ccc(C)c(NC(=O)CCC(=O)N/N=C/c2cc([N+](=O)[O-])ccc2O)c1	1.4%	0.8%	-2.8%	37.7µM*	3.2	-8.5%[57.1 µM]
CN(C)c1ccc(/C=N/NC(=O)c2nonc2N)cc1[N+](=O)[O-]	-16.9%	-11.7%	1.1%	26.7µM*	-6.4	9.3%[57.1 µM]
CC(=O)Oc1ccccc1C(=O)C=Cc1cccc([N+](=O)[O-])c1	22.4µM*	-10.1%	1.6%	?	4.0	-25.8%
COC(=O)c1c(NC(=O)CCC(=O)O)sc(Cc2ccccc2)c1C	-14.8%	-12.8%	4.4%	?	-1.0	12.6%
CCOC(=O)c1cc(-c2nnc(SCC(=O)Nc3ccc(F)cc3)o2)c(C)nc1C	?	1.4%	2.2%	21.2µM*	2.0	-2.7%
Cc1ccnc(NC(c2ccsc2)c2ccc3ccc(C)nc3c2O)c1 (configuration not stated)	39.8µM*	-19.8%	nt	2.99µM*	?	-27.4%
Cc1ccc(NC(=O)Cn2ncc(Cl)c(Cl)c2=O)cc1S(=O)(=O)N1CCCCC1	?	-11.7%	5.1%	-16.9%	-57.8*	-8.3%
COc1cc(NC(C)CCCN)c2ncccc2c1Oc1ccccc1 (configuration not stated)	0.1%	-6.6%	-7.0%[46.1 µM]	-9.9%	8.0	-11.1%
N#Cc1cccc(S(=O)(=O)N2CCN(c3nc(-c4cccs4)nc4ccccc34)CC2)c1	10.2%	16.4%	nt	nt	nt	nt
CCOC(=O)c1sc(N2C(=O)C(O)=C(C(=O)c3ccco3)C2c2cccc([N+](=O)[O-])c2)nc1C (configuration not stated)	70.8µM*	-3.2%	12.1%	29.9µM*	-67.6*	-14.9%
Cn1cc(C(=O)[C@@H]2CCc3[nH]cnc3C2)c2ccccc21	-0.2%	nt	nt	nt	nt	nt
CCCOc1ccc(CC2C(=O)Nc3ccc(Br)cc32)cc1 (configuration not stated)	1.4%	-17.0%	nt	nt	nt	nt
COc1ccccc1-c1nnc(SCC(=O)O)n1-c1ccc(C)cc1	1.7%	3.9%	-2.9%	-4.4%	2.6	2.8%
O=C(NC1CCN(Cc2ccccc2)CC1)c1cc(-c2ccccn2)nc2ccccc12	-10.9%	1.2%	-3.2%	1.7%	-2.0	4.7%
Nc1cc(Nc2ccc(Br)cc2)nc(N)n1	44.7µM*	-2.5%	-0.6%	-18.5%	1.2	-8.7%
CSc1ccccc1NC(=O)Cn1nc([N+](=O)[O-])cc1C	4.3%	4.2%	-0.1%	?	3.3	-1.0%
CCN(CC)CCSC(=O)C(c1ccccc1)c1ccccc1	25.1µM*	nt	nt	nt	nt	nt
O=C(Nc1cccc(-c2nc3ccccc3c(=O)o2)c1)c1ccccc1	-2.4%	4.0%	-2.6%	21.2µM*	-20.9	?
COC(=O)CSc1nnc(-c2ccccc2OC)n1-c1ccc(C)cc1	-7.4%	-4.7%	1.9%	26.7µM*	-9.3	-6.6%
COC(=O)c1cc(C(=O)Nc2nnc(CC(C)(C)C)s2)cc([N+](=O)[O-])c1	-14.8%	-8.2%	-0.4%[46.1 µM]	18.9µM*	-6.8	-12.4%
COc1ccccc1/C=C1/C(=O)ON=C1C	50.1µM*	-9.2%	0.9%	4.74µM*	-8.8	-1.8%
COCCCNC(=O)c1c(NC(=O)c2cc(=O)c3ccccc3o2)sc2c1CCCC2	7.1%	4.7%	nt	nt	nt	nt
SMILES	VDR inhibitor	FEN1 inh	TCR act	PLK1 PBD inh	PI5P4Ka inh	WRN helicase inh
O=C(Cn1nnc2ccccc21)NCc1ccccc1	9.3%	7.3%	2.4%	-8.8%	6.5	-4.5%
C/C(O)=C(\N=Nc1cc(C)ccc1O)C(N)=O	-2.6%	-1.6%	2.5%	29.9µM*	-5.6	1.3%[57.1 µM]
Cn1c(CNc2cccc(C(F)(F)F)c2)n[nH]c1=S	-4.8%	-12.0%	-1.1%	26.7µM*	-1.7	1.4%
CCOC1=C2[C@H](c3ccccc3)N(S(=O)(=O)c3ccc(C)cc3)C(C(C)(C)C)[C@H]2C(C#N)(C#N)C(C#N)(C#N)C1 (some centres not stated)	nt	nt	nt	-28.5%	-50.3*	-14.0%
Cc1cccc(N2CCN(C(=O)CN3C(=O)COc4ccc(S(=O)(=O)N5CCCC5)cc43)CC2)c1C	8.2%	-5.9%	nt	nt	nt	nt
O=C(NCCO)c1cccc2c1C(=O)c1ccccc1-2	-23.2%	-21.1%	-1.4%	-20.7%	-8.7	-2.7%
Cc1ccc2ncc(C)c(/C=C/c3ccc(N(C)C)cc3)c2c1	nt	-5.5%	nt	nt	nt	nt
CCS(=O)(=O)Nc1ccc(Cc2ccncc2)cc1	-0.6%	6.4%	1.3%	29.9µM*	-4.8	7.8%
O=C(Nc1c(Cl)cc([N+](=O)[O-])cc1Cl)c1cc(Cl)cc(Cl)c1O	?	-0.8%	nt	nt	nt	nt
CCOC(=O)c1c(C)[nH]c(C(=O)/C(C#N)=C/c2ccc(OC(F)F)c(OC)c2)c1C	?	-9.6%	-5.8%[46.1 µM]	4.74µM*	-18.8	-5.0%
O=C(Nc1cccc(S(=O)(=O)Nc2ccccc2F)c1)c1ccco1	9.1%	3.8%	0.3%	?	-4.7	-11.3%
Cc1ccc([N+](=O)[O-])cc1S(=O)(=O)N1CCCC1	-18.1%	-0.7%	-3.4%[46.1 µM]	-11.9%	-6.7	11.7%
O=C(/C=C/c1ccccc1O)c1ccccc1	28.2µM*	-3.7%	-8.2%	-24.1%	-4.4	-13.8%
COc1cccc(CN2CCN(Cc3cccc4nonc34)CC2CCO)c1 (configuration not stated)	-28.3%	-8.6%	-5.7%	16.8µM*	-4.3	13.4%
O=C(C1CCCN(S(=O)(=O)c2cccc3nsnc23)C1)N1CCN(c2ccccc2Cl)CC1 (configuration not stated)	5.6%	9.7%	nt	nt	nt	nt
C/C=C/Cn1c(SC)nc2c1c(=O)[nH]c(=O)n2C	-9.1%	-12.6%	5.4%	26.7µM*	-11.3	-4.4%
CCOc1ccc(CN(C)C(=O)c2ccc3ccccc3n2)cc1	-1.8%	9.9%	7.2%	-0.9%	11.0	-4.3%
COCc1ccc(C(=O)NCC2(N3CCCCC3)CCCCC2)cc1	?	16.2%	-4.1%	29.9µM*	-15.6	-14.9%
COc1cc(C(=O)Nc2sc3c(c2C#N)CCCC3)c(Br)c(OC)c1OC	-7.9%	-2.6%	nt	nt	nt	nt
Cc1cc(Cl)c(O)c(-n2nc3ccccc3n2)c1	-25.1%	-5.5%	-1.0%	23.8µM*	2.6	1.0%
Cc1cc(C(=O)OCC(=O)Nc2cccc(S(N)(=O)=O)c2)c(C)o1	-2.6%	-9.2%	-3.5%	-8.3%	1.0	-26.3%
CC(CCc1ccccc1)NC(=O)CSc1n[nH]c(-c2ccc(F)cc2)n1 (configuration not stated)	-5.0%	11.9%	nt	nt	nt	nt
CCC(C(=O)O)C1OC(C(C)C(O)C(C)C(=O)C(CC)C2OC3(C=CC(O)C4(CCC(C)(C5CCC(O)(CC)C(C)O5)O4)O3)C(C)CC2C)C(C)CC1C (configuration not stated)	0.5%	nt	nt	nt	nt	nt
O=[N+]([O-])c1ccc(O)c(/C=N/Nc2ccccc2Cl)c1	11.0%	-2.7%	0.5%	26.7µM*	14.2	1.8%[57.1 µM]
Cc1nnc(N/N=C/c2ccc(O)c([N+](=O)[O-])c2)[nH]c1=O	-10.5%	2.7%	-7.7%[46.1 µM]	-0.5%	7.8	-18.8%[57.1 µM]
